Drawing on PubChem BioAssay (NCI), this text covers growth for 38 compounds.

Molecules are shown by their SMILES. Values joined by “and” are separate entries in the source; they are usually repeats but may differ in a detail not shown here. Equal entries are not always repeated. About 83,000 compounds went through this panel and 20% of them were active in at least one assay; those are over-represented in the sample as a whole.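 Negative percent growth values reflect cell death: -40 means 40% of the cells present at the start died, and -100 means all died.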 Active and inactive are the calls of the source.

One assay relates to OVCAR-4 ovarian. Briefly: NCI-60 one-dose screen, 48 h (100 = growth as untreated, 0 = no growth, -100 = all killed). Particulars: 10 µM. The method, then: Growth inhibition of the OVCAR-4 human tumor cell line is measured as a screen for anti-cancer activity. Cells are grown in 96 well plates and exposed to the test compound for 48 hours. Compounds are tested at a single concentration, which is 10^-5 M for most compounds. The reported endpoint is percent growth (GI% or GIPRCNT), where numbers from 0 - 100% represent growth inhibition, and numbers from -100% - 0 represent cell death. For example, a value of 40 represents 60% growth inhibition. A value of 0 means no net growth occurred over the course of the experiment. A value of -40 indicates 40% of cells at the beginning of the experiment died by the end of the experiment. A value of -100 means all cells are dead at the end of the experiment.
NCI-60 Human Tumor Cell Lines Screen was performed using the standard one-dose NCI protocol, which is described in more detail at https://dtp.cancer.gov/discovery_development/nci-60/default.htm.
Compounds with GIPRCNT values below 10 were considered active. Activity score was based on GIPRCNT using the following formula: […]
Score is 0 for GIPRCNT values of 100 or above, 50 for GIPRCNT values of 0, and 100 for GIPRCNT values of -100.
For `O=C(Nc1c(Cl)cccc1Cl)Oc1cccc2cccnc12`, the growth is 15.9% (inactive). Still for that read-out and setting: the value for `CN(C)C(=O)c1ccc(SC(=S)NCc2ccccc2)cc1` was 113% (inactive).

Still in this assay, the particulars now being: 10 µM unless noted.
For the compound `Cc1cc(C(C)(CC(C)C)c2ccc(O)c(C)c2)ccc1O`, the growth was 94.8% (inactive). As for `COC(=O)Nc1nc2ccc(C(=O)c3ccccc3)cc2[nH]1`, the growth is 52.6% (inactive) and 72.1% (inactive) and 39.6% (inactive).

Turning to `CN(C)c1ccc(C(=C2C=CC(=[N+](C)C)C=C2)c2ccc(N(C)C)cc2)cc1` (tested in a mixture with another compound), the growth is -40.1% (active). Regarding `c1ccc2c(c1)Nc1cc3ccccc3cc1N2`, the growth is 32.6% (inactive).

Take `CCOC(=O)/C=C/c1ccc([N+](=O)[O-])o1`: the growth is 97.4% (inactive). With `NC1=CC(=O)c2ccccc2C1=O`, the growth was 87.7% (inactive). Turning to `CCN1/C(=C\c2cc[n+](CC)c3ccccc23)C=Cc2ccccc21`, the growth was 12.9% (inactive). `CCCCCC(CCCCC)C(=O)O`: the growth is 106% (inactive). Same read-out and setting: then `CC(=O)ON=C1C=CC(=C(C#N)c2ccccc2)C=C1`, with 60.6% (inactive).

On to `Nc1ncnc2c1ncn2C1OC(CO)C(O)C1O` (stereo not given), for which the growth is 123% (inactive) and 83.8% (inactive) and 91.7% (inactive). As to `O=C(Nc1ccc(F)cc1)ON=C1CCCCC1`, the growth is 99.1% [100 µM] (inactive). For `O=Nc1ccccc1N=O`, the growth was 88.9% (inactive).

In the case of `OC(CNc1ccnc2cc(Cl)ccc12)CNc1ccnc2cc(Cl)ccc12`, the growth is 48% (inactive). With `CCN(CC)CC(C)(C)C(=O)/C=C/c1ccc(Cl)c(Cl)c1`, the growth was 30.3% (inactive). With `CC1(C)CC([P+](c2ccccc2)(c2ccccc2)c2ccccc2)=NN1`, the growth is 17.9% (inactive). With `O=C1c2cccnc2-c2nccc3c2c1nc1cc(Br)ccc13`, the growth was -54.2% (active) and -85.3% (active). With `NC(=S)N/N=C/c1ccc(Cl)s1`, the growth is 109% (inactive). Consider `N#CSCc1c(Cl)cccc1Cl`, for which the growth was 35.2% (inactive). With `Oc1c(Br)c(Br)c(O)c(Br)c1Br`, the growth is 68.7% (inactive). On the same count and under the same terms, the value for `COC(=O)c1nc(=S)[nH]c(C(=O)OC)c1C(=O)c1ccccn1` was 25.3% (inactive); that for `CN(C)CCOc1ccc2c(c1)C(=O)/C(=C\c1ncc([N+](=O)[O-])n1C)C2` was -49.1% (active); that for `O=C(/C=C/c1cccc(Cl)c1)c1ccccc1` was 97.8% (inactive) and 92.9% (inactive).

As to `CCC(CC)COC(=O)c1ccc(O)c(O)c1`, the growth was 77.2% (inactive).

In the case of `O=C(/C=C/C=C/c1ccccc1)c1ccco1`, the growth is 78.7% (inactive). In the case of `C/C=C1\SC(=S)NC1=O`, the growth is 101% (inactive). `CC(C)(C)c1ccc(O)c(C2CCCCC2)c1`: the growth is 101% (inactive). As to `CC(=O)Nc1cccc2cc(O)ccc12`, the growth is 119% (inactive) and 109% (inactive) and 98.8% (inactive).

Regarding `Cc1ccnc2c1ccc1c(C)ccnc12`, the growth was 24.1% (inactive). With `N#CSCc1ccc(CSC#N)c(Cl)c1`, the growth was 85.2% (inactive). As for `CCOC(=O)/C(=C\c1ccc(-c2ccccc2)cc1)C(C)=O`, the growth is 105% (inactive).

As to `C[n+]1c(/C=C/c2ccc([N+](=O)[O-])cc2)ccc2ccccc21`, the growth was 105% (inactive).

Regarding `C=C(Cl)C(=NC(C)(C)C)Nc1ccccc1C`, the growth is 91.7% (inactive).

As for `Cn1c2c(c3ccccc31)CCN1C[C@@H]3CCCC[C@H]3C[C@@H]21`, the growth is 40.9% (inactive). Consider `O=C(O)C1C2CC3C(OC(=O)C31)C2Br` (stereo not given), for which the growth was 114% (inactive) and 89.8% (inactive). On the same count and under the same terms, the value for `O=[N+]([O-])c1ccc2c(N=Nc3ccc4ccccc4c3O)c(O)cc(S(=O)(=O)O)c2c1` was 63% (inactive); that for `CCCCCCCCCCCCCCCCOP(=O)([O-])OCC[N+](C)(C)C` was 78.3% (inactive).

Staying with this assay, now noted: 100 µM.
Consider `O=C(Nc1c(Cl)cccc1Cl)Oc1cccc2cccnc12`, for which the growth was 14.5% (inactive). On to `CN(C)C(=O)c1ccc(SC(=S)NCc2ccccc2)cc1`, for which the growth is 43.8% (inactive).
